Assay outcomes as filed in PubChem BioAssay.
This is a sample that favours compounds with a hit; in the whole collection about 2.9% have one here.
MEKK3 PB1 HTS = raises or lowers MEK5 binding to the human MEKK3 PB1 domain. Q99759. bead-based flow cytometry, Alexa488-MEK5 binding to MEKK3; actives lie on both sides; 0 = blocked by unlabeled MEK5, 100 = vehicle. binding response (% of control), % at 10 µM. actives 1.4% (n = 290,000);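 active = binding response more than 3 SD above or below the average of its plate-row segment, actives on both sides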;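 note: Alexa488 bead fluorescence after subtracting the streptavidin-only scavenger bead signal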
Target sequence (Q99759 whole entry, looked up, the tested form may be a part): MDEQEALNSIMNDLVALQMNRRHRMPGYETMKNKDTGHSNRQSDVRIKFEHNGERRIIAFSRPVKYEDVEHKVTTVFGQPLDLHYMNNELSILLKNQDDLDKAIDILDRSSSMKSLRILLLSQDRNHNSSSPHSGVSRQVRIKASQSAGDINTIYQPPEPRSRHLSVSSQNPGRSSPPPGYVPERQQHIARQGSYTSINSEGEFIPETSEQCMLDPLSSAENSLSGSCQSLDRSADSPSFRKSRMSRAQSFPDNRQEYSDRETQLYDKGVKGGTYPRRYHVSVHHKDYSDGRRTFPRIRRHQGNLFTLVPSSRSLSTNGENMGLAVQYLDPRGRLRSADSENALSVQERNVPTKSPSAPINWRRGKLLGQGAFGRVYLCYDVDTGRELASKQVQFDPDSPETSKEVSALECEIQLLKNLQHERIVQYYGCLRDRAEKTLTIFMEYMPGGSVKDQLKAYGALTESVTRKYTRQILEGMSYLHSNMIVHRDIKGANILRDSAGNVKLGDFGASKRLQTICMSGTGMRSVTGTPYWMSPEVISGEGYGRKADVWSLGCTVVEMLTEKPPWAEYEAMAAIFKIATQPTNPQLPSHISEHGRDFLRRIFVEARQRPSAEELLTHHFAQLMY
MEKK2mut PB1 HTS = signal of MEK5 binding to mutant human MEKK2 PB1 domain | AID 1530 | percent response, % at 10 µM | actives 0.35% (n = 290,000) | bead flow cytometry, Alexa488-MEK5 binding to MEKK2 mutant; in the data active = percent response above about 24%, passing the limit was not always enough
CRFR2-BP antag = blocks CRF-induced signaling of the CRF-BP/CRF-R2 complex; HEK293 CRF-R2/CRF-BP, CRF-induced calcium fluorescence; inhibition, % at 11.8 µM; actives 0.59% (n = 350,000); AID 588475;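 active = inhibition of the ligand-induced calcium signal above about 50% at the single tested concentration, limit read from the data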
ABCB6 inh MLPCN = human ABCB6 transporter inhibition. actives 0.19% (n = 360,000). AID 602162. K562-ABCB6 porphyrin accumulation, flow cytometry, 1 h; hits give low values. Q9NP58. fluorescence ratio to DMSO, % at 10 µM;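 active = fluorescence ratio to DMSO below 75%, the collection mean minus 3 SD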;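 note: signal is porphyrin accumulated inside mitochondria; 100% equals median channel fluorescence of DMSO control wells; lower ratio means ABCB6 inhibition with less porphyrin fluorescence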
MEKK2 WT-MEK5 = raises or lowers MEK5 binding to wildtype human MEKK2 PB1 domain; bead flow cytometry, Alexa488-MEK5 binding to MEKK2 WT; actives lie on both sides; binding response (% of control), % at 10 µM; actives 1.1% (n = 290,000); AID 1531; in the data active = binding response below about 67% or above about 130%
CRFBP-R2 agonist = CRF-BP/CRF-R2 complex agonism. actives 0.46% (n = 350,000). HEK293 CRF-R2/CRF-BP, calcium dye fluorescence (FLIPR); percent of saturating CRF peptide response. activation, % at 13.2 µM;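 active = activation of at least 50%, plus an integration ratio under a set limit after plate pattern correction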;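 note: plate controls were neutral control wells without compound for no effect and CRF at EC100 for full effect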
MEKK2wt confirm = raises or lowers MEK5 binding to wildtype human MEKK2, retest. shares compounds with MEKK3 PB1 HTS. bead flow cytometry, Alexa488-MEK5 binding to MEKK2 WT; actives lie on both sides. binding response (% of control), % at 10 µM. actives 2.4% (n = 5,900). AID 1892; in the data active = binding response below about 16% or above about 210%; inactive = in between
MEKK2mut confirm = signal of MEK5 binding to mutant human MEKK2, retest; shares compounds with MEKK3 PB1 HTS; bead flow cytometry, Alexa488-MEK5 binding to MEKK2 mutant; percent response, % at 10 µM; actives 2% (n = 5,900); in the data active = percent response mostly above about 71%, no sharp cut-off; inactive = mostly below about 38%;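 note: higher means compound restores mutant binding toward wildtype level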
MEKK3 confirm = confirmation of inhibitors of MEK5 binding to human MEKK3. shares compounds with MEKK3 PB1 HTS. bead flow cytometry, Alexa488-MEK5 binding to MEKK3; hits give low values. binding response (% of control), % at 10 µM. actives 1.8% (n = 5,900). AID 1894;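 active = binding response below 72% of control, or above a set upper limit, though filed actives all read lower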;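 note: 100% = DMSO only wells and 0% = binding blocked by excess unlabeled MEK5; lower values mean stronger disruption of MEK5 binding to MEKK3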
The depositor's hits bear a star; i = inactive; · = no result given; [ ] = dose if it differs, or a comment.

SMILES | MEKK3 PB1 HTS | MEKK2mut PB1 HTS | CRFR2-BP antag | ABCB6 inh MLPCN | MEKK2 WT-MEK5 | CRFBP-R2 agonist | MEKK2wt confirm | MEKK2mut confirm | MEKK3 confirm
COCCOc1ccc(C(F)(F)F)cc1NC(=O)c1ccc(C)cc1 | 93.0 | 6.0 | -7.9 | 102.0 | 101.0 | -0.1 | · | · | ·
CC(C)C(=O)Nc1ccc(-c2csc(-c3ccccc3)n2)cc1 | 107.0 | 11.0 | 27.5 | 93.0 | 106.0 | -0.4 | · | · | ·
CCOP(=O)(OCC)C(Nc1ccccn1)c1ccc(F)cc1 (stereo not given) | 99.0 | 14.0 | -17.9 | 94.0 | 117.0 | 0.8 | · | · | ·
N#Cc1cccc(C(c2nnnn2C2CCCC2)N2CCC(Cc3ccccc3)CC2)c1 (stereo not given) | 95.0 | 0.0 | -7.6 | 91.0 | 108.0 | 4.3 | · | · | ·
CCOC(=O)N1CCC(Nc2nc3ccccc3n3cnnc23)CC1 | 0.0*[inhibitor] | -43.0 | 12.9 | 97.0 | 0.0*[inhibitor] | -0.5 | 97.0 | -4.0 | 99.0
CC1Cc2cc(/C(O)=C3/C(=O)C(=O)N(CCCn4ccnc4)C3c3ccc(F)cc3)ccc2O1 (stereo not given) | 99.0 | 0.0 | 4.8 | 101.0 | 93.0 | 1.4 | · | · | ·
O=C(/C=C/c1ccccc1)Nc1cc(S(=O)(=O)N2CCOCC2)ccc1N1CCCC1 | 142.0* | 1.0 | 6.3 | 83.0 | 106.0 | -9.8 | 100.0 | -2.0 | 102.0
C=CCNC(=O)/C=C/c1cccs1 | 135.0* | -1.0 | 7.5 | 94.0 | 112.0 | -1.4 | 115.0 | 17.0 | 108.0
Cc1cc(C)c2sc(N(CCCN(C)C)C(=O)c3ccc(Br)s3)nc2c1 | 114.0 | 28.0 | -41.6 | 99.0 | 189.0* | 12.9 | 204.0 | 54.0 | 111.0
COc1ccc(-c2csc(N(CCCN(C)C)C(=O)c3ccc(F)cc3)n2)cc1 | 111.0 | 25.0* | -4.4 | 94.0 | 140.0* | 4.3 | 124.0 | 11.0 | 102.0
CCOC(=O)COc1ccc(/C=C2/C(=O)NN(c3ccc(F)cc3)C2=O)cc1OC | 116.0 | 15.0 | -11.5 | 104.0 | 167.0* | 0.5 | 98.0 | -1.0 | 101.0
COc1ccc(CNC(=O)CN(C)S(=O)(=O)c2ccc(Br)s2)cc1 | 103.0 | 0.0 | 0.4 | 96.0 | 102.0 | 0.0 | · | · | ·
Cc1ccc(-n2c(C)cc(C(=O)COc3cccnc3[N+](=O)[O-])c2C)cc1 | 152.0* | 0.0 | 15.3 | 98.0 | 110.0 | 0.0 | 98.0 | -8.0 | 99.0
Cc1ccc(C2(C)NC(=O)N(CC(=O)N(C)CC(=O)Nc3cccc4ccccc34)C2=O)cc1 (stereo not given) | · | · | -9.4 | 99.0 | · | -0.9 | · | · | ·
O=[N+]([O-])c1ccc(/C=N/Nc2nc(NCc3ccccc3)nc(N3CCOCC3)n2)cc1 | 111.0 | 3.0 | 5.2 | 95.0 | 105.0 | 0.3 | · | · | ·
CCOC(=O)C(=O)/C(C#N)=C/Nc1ccccc1 | 99.0 | 13.0 | 17.2 | 98.0 | 103.0 | -2.6 | · | · | ·
S=C(Nc1ccc(Cl)c(Cl)c1)NC1CCN(Cc2ccccc2)CC1 | 111.0 | 34.0* | -36.4 | 97.0 | 168.0* | 16.9 | 171.0 | 35.0 | 110.0
COc1ccc2[nH]c3c(N4CCc5ccccc5C4)ncnc3c2c1 | 127.0 | 47.0 | -22.4 | 92.0 | 189.0* | -1.4 | 130.0 | 15.0 | 103.0
Cc1ccc(-n2nc3c(=O)n(CC(=O)NC4CCCCC4)nc(C)c3c2C)cc1 | 104.0 | 9.0 | -1.6 | 97.0 | 104.0 | -0.7 | · | · | ·
COc1cc(C2Nc3ccccc3NC3=C2C(=O)CC(C)(C)C3)cc(OC)c1OC (stereo not given) | 108.0 | 24.0* | -8.8 | 97.0 | 108.0 | 0.5 | 103.0 | -5.0 | 100.0
CSc1ccc(/C=C/C(=O)NC(=O)c2ccccc2O)cc1 | 128.0* | 1.0 | 13.8 | 94.0 | 116.0 | 11.6 | 100.0 | 1.0 | 103.0
O=C(CSCc1ccccc1)N1CCN(c2ccccc2)CC1 | 91.0 | -1.0 | 7.0 | 99.0 | 94.0 | -2.3 | · | · | ·
CN(C)c1nc(NCc2ccccc2)nc(N/N=C/c2cccc(Br)c2)n1 | 108.0 | 15.0 | -9.2 | 95.0 | 139.0* | -1.7 | 125.0 | 13.0 | 106.0
CN(C)S(=O)(=O)c1ccc(NC(=O)C2CC3C=CC2C3)cc1 (stereo not given) | 3.0*[inhibitor] | -46.0 | -31.1 | 102.0 | 9.0*[inhibitor] | 0.2 | 92.0 | -16.0 | 79.0
S=C(NCCCN1CCOCC1)Nc1ccc(Cl)c(Cl)c1 | 63.0*[inhibitor] | 0.0 | -36.8 | 92.0 | 109.0 | -1.7 | 89.0 | -9.0 | 79.0
SMILES | MEKK3 PB1 HTS | MEKK2mut PB1 HTS | CRFR2-BP antag | ABCB6 inh MLPCN | MEKK2 WT-MEK5 | CRFBP-R2 agonist | MEKK2wt confirm | MEKK2mut confirm | MEKK3 confirm
Cc1ccc(-c2nc3ccccc3c(=O)n2CCCN2CCOCC2)cc1 | 91.0 | -2.0 | 6.2 | 91.0 | 91.0 | -3.7 | · | · | ·
O=[N+]([O-])c1ccc(N2CCCC2)cc1NCc1ccccc1 | 101.0 | -4.0 | 18.4 | 102.0 | 101.0 | -1.4 | · | · | ·
Cc1ccc2c(c1)C1NC(=S)NC(C)(O2)C1C(=O)Nc1ccc(Cl)cc1 (stereo not given) | 146.0* | 0.0 | -15.5 | 99.0 | 102.0 | -2.4 | 104.0 | 3.0 | 108.0
O=[N+]([O-])c1ccc(-c2ccc(/C=N/Nc3nc(N4CCCCC4)nc(N4CCCCC4)n3)o2)cc1 | 98.0 | 99.0* | -113.5 | i | 101.0 | 68.9* | 99.0 | -4.0 | 103.0
CC1CN(C(=O)Cn2cc(S(=O)(=O)CC(=O)N3CCOCC3)c3ccccc32)CC(C)O1 (stereo not given) | 104.0 | 6.0 | 1.6 | 101.0 | 108.0 | -0.9 | · | · | ·
Cc1n[nH]c(=O)nc1NCc1ccc(Cl)cc1 | 104.0 | 5.0 | -2.3 | 93.0 | 108.0 | 1.9 | · | · | ·
O=C(N1CCN(c2ncccn2)CC1)C12CC3CC(CC(C3)C1)C2 | · | · | 9.5 | 96.0 | · | -2.9 | · | · | ·
O=S(=O)(/C=C/c1ccccc1)c1ccccc1 | 126.0* | 4.0 | -1.3 | 98.0 | 99.0 | -1.2 | 101.0 | 3.0 | 102.0
O=C(Nc1ccc2nc(-c3ccc(Br)o3)[nH]c2c1)c1ccco1 | 107.0 | 22.0 | 13.1 | 85.0 | 104.0 | -6.7 | · | · | ·
CCN(CC)c1ccc(/C=N/NC(=O)C(O)(c2ccccc2)c2ccccc2)o1 | 75.0*[inhibitor] | 0.0 | · | · | 95.0 | · | 100.0 | 0.0 | 103.0
CCn1cc(C(=O)O)c(=O)c2cc(F)c(N3CCNCC3)cc21 | 74.0*[inhibitor] | -4.0 | · | 97.0 | 97.0 | · | 95.0 | -5.0 | 103.0
